Drawing on PubChem BioAssay (NCI), this text covers growth inhibition for 20 compounds.

About 79,000 compounds went through this panel and 15% of them were active in at least one assay; those are over-represented in the sample as a whole. A number with no mark means an inactive call. Activity calls are given as the source filed them. No stated cut-off is given here; in the data, active means growth inhibition above about 70%; inactive means the rest.

Test [1] in a line: NCI Yeast Anticancer Drug Screen. Data for the rad50 strain (AID 155).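 Further: 0% = growth of vehicle-only cultures of the same strain.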 The following applies: S. cerevisiae rad50 strain growth inhibition; at 50.0 µM; hits give high values. The method, boiled down: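 Readout: growth inhibition relative to vehicle-treated cultures. Compound exposure was carried out in a genetically defined yeast strain deficient in DNA damage repair.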
Test [2] can be described thus: NCI Yeast Anticancer Drug Screen. Data for the mec2-1 strain (AID 157). The following applies: S. cerevisiae mec2-1 strain, at 50.0 µM, hits give high values. The gist of the method: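 Compounds were applied to mec2-1 yeast cells. Their growth was then compared with that of vehicle-treated cultures to give growth inhibition.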
Test [3] in a line: NCI Yeast Anticancer Drug Screen. Data for the sgs1 mgt1 strain (AID 161).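 Further: 0% = growth of cultures given vehicle only.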 The following applies: S. cerevisiae sgs1 mgt1 strain, at 50.0 µM, hits give high values. The method, boiled down:
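This yeast growth screen uses a strain with defined DNA-repair lesions; compound-treated growth is compared with vehicle-treated growth.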

A short description of test [4]: NCI Yeast Anticancer Drug Screen. Data for the cln2 rad14 strain (AID 165).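 Further: 0% = growth equal to vehicle treated cultures.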 As to conditions: S. cerevisiae cln2 rad14 strain, at 50.0 µM, hits give high values. The gist of the method:
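Strain: cln2 rad14 yeast, altered in cell cycle control and DNA damage repair. Read-out: growth inhibition vs vehicle.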

Test [5] is described as follows: NCI Yeast Anticancer Drug Screen. Data for the bub3 strain (AID 167). The following applies: S. cerevisiae bub3 mutant strain, at 50.0 µM, hits give high values. The gist of the method:
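Readout: yeast growth inhibition, expressed relative to vehicle-only wells. The test organism is a mutant strain from a panel with lesions in DNA repair or checkpoint genes.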

Test [6] is described as follows: NCI Yeast Anticancer Drug Screen. Data for the mlh1 rad18 strain (AID 175). As to conditions: S. cerevisiae mlh1 rad18 strain growth inhibition; at 50.0 µM; hits give high values. The gist of the method: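 A repair-deficient yeast strain is exposed to test compound, and growth is scored relative to vehicle-treated controls.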

Take `Cc1cc(N)ccc1[N+](=O)[O-]`: the growth inhibition in test [1] was 2.2%; in test [2], 31%; in test [3], 9%; in test [4], -29.1%; in test [5] it was 11.7%; in test [6], 1.75%.
With `CCc1nc2c([nH]1)C(=O)c1ccccc1C2=O`, the growth inhibition is 68.1% in test [1]; 19.2% in test [2]; 44.2% in test [3]; 9.25% in test [4]; 18.7% in test [5]; 42% in test [6].
Regarding `Cc1ccc(SS(=O)(=O)c2ccc([N+](=O)[O-])cc2)cc1`, the growth inhibition in test [1] was 13.9%; in test [2] it was 12.4%; in test [3] it was 9.3%; in test [4], -29.4%; in test [5], -5.45%; in test [6], 16.6%.
In the case of `COc1ccc(C2(C(OC)OC)NC(=O)N(Cc3ccccc3)C2=O)cc1` (stereo not given), the growth inhibition is 2.7% in test [1]; -10.6% in test [2]; -4.5% in test [3]; -49.4% in test [4]; -11.8% in test [5]; -10.3% in test [6].
For `CC(=O)/C=C/CCC(=O)/C=C/C(=O)OC(CCC(=O)/C=C/C(=O)O)CC(C)=O` (stereo not given), the growth inhibition was -5.25% in test [1]; -30.4% in test [2]; -18.4% in test [3]; 19.1% in test [4]; -24.1% in test [5]; -5.95% in test [6].
As to `COc1ccc(C(C)=O)cc1CCCOC(C)=O`, the growth inhibition in test [1] is -0.7%; in test [2], -1.35%; in test [3], -7.5%; in test [4] it was 10.7%; in test [5] it was 9%; in test [6] it was -2.6%.
For `C1CCC2(CC1)OCCO2`, the growth inhibition in test [1] was -0.75%; in test [2], -37.9%; in test [3] it was -20.8%; in test [4], 1.3%; in test [5], -7.85%; in test [6] it was 0.6%.
With `CC(CN(C)C)C(=O)C(=Cc1ccccc1)C(=O)C(C)CN(C)C` (stereo not given), the growth inhibition in test [1] is 40.1%; in test [2] it was 13.1%; in test [3], 16.9%; in test [4], 22.5%; in test [5], -2.5%; in test [6], 20%.
`CC(=O)OC1CCC2(C)C(CCC3(C)C2CCC2C4C5OC(=O)C4(CCC5(C)C)CCC23C)C1(C)C` (stereo not given): the growth inhibition in test [1] is -13%; in test [2] it was -23.9%; in test [3], -17.1%; in test [4] it was -5.2%; in test [5], -33%; in test [6], 4.6%.
With `CCOC(=O)c1[nH]n(-c2ccccc2)c(=O)c1/C=N/C(N)=S`, the growth inhibition in test [1] was 2%; in test [2], -1.95%; in test [3], -15.8%; in test [4], 14.1%; in test [5] it was 17.8%; in test [6], 8.45%.
Regarding `O=C1C2C(C(=O)N1c1ccccc1)C1(c3cccnc3)NC(=O)C2(Cc2cccnc2)c2ccccc21` (stereo not given), the growth inhibition in test [1] is 12.6%; in test [2] it was -5.85%; in test [3], 8.95%; in test [4], 19.7%; in test [5] it was -1.55%; in test [6], 13.5%.
Take `COc1cccc(/C=C2/Sc3sc(C(C)=O)c(C)[n+]3C2=O)c1O`: the growth inhibition in test [1] is -15.9%; in test [2] it was -1.55%; in test [3], 8.7%; in test [4] it was -2.05%; in test [5] it was -4.55%; in test [6], -9.6%.
`C=CCN1C(N)=C(C#N)C(C#N)(C#N)C1CCC` (stereo not given): the growth inhibition in test [1] was 1.2%; in test [2], 7.65%; in test [3], -47.9%; in test [4], 15.8%; in test [5], -16.6%; in test [6], -36.6%.
As for `CC1(C)CC(C(N)=O)C(=O)O1` (stereo not given), the growth inhibition was -17.4% in test [1]; -4.15% in test [2]; -21.6% in test [3]; -25.9% in test [4]; 5.1% in test [5]; -2.4% in test [6].
For `Cc1cccc(Cl)c1N=Nc1c(C)nc(N)nc1-c1ccccc1`, the growth inhibition in test [1] is 7.1%; in test [2], 15.8%; in test [3] it was 5.8%; in test [4], -11.5%; in test [5], 1.1%; in test [6], 7.8%.
Turning to `CNc1ccc(CC(=O)O)cc1`, the growth inhibition in test [1] is -2.75%; in test [2], 3.85%; in test [3], -2.45%; in test [4], -42%; in test [5], -2.05%; in test [6] it was 1.8%.
In the case of `COc1ccc(N2C(=O)C3c4[nH]c5ccc(F)cc5c4C4CCC(C(C)(C)C)CC4C3C2=O)cc1` (stereo not given), the growth inhibition was -7.05% in test [1]; -2.3% in test [2]; 1.55% in test [3]; 7.45% in test [4]; -3.2% in test [5]; 22.1% in test [6].
Take `Cc1cc2c(c(S(=O)(=O)c3ccc(Cl)cc3[N+](=O)[O-])c1)NCCC2`: the growth inhibition was 6.4% in test [1]; 11% in test [2]; 8.25% in test [3]; 15.3% in test [4]; 15.7% in test [5]; -0.7% in test [6].
For `N#CC(c1ccccc1)c1ccccn1` (stereo not given), the growth inhibition in test [1] was 5.9%; in test [2], 8.35%; in test [3] it was 8.75%; in test [4], -9.2%; in test [5], 5.5%; in test [6], 2.75%.
As for `COc1cccc2c1C(=O)C=CC2=O`, the growth inhibition in test [1] is 76.8% (active); in test [2], 80.7% (active); in test [3], 84.3% (active); in test [4] it was 87.2% (active); in test [5], 87.2% (active); in test [6], 91.8% (active).
